# Apoferritin bind = candidate novel general anesthetic via apoferritin binding; hit rate 0.074% among 350,000; P02791; Potency, µM (highest dose often 77.5 µM), without a hit: top-dose activity change, negative = displacement, most hits filed as inhibitors; apoferritin/1-aminoanthracene competitive binding, fluorescence; also: % is scaled to controls: 0 for no effect and ±100 for the full control effect; nearly all actives have a fitted effect of over 20% in size
#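 Horse-spleen apoferritin (10 uM) was mixed with 50% saturated 1-aminoanthracene in PBS, exposed to compounds for 10 min at room temperature, and read for fluorescence (ex 380 nm, em 535 nm). Competitive displacement was fitted with a four-parameter Hill equation.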
# TrxR1 substrate = substrates of rat thioredoxin reductase 1 | purified TrxR1 substrate turnover, NADPH consumption readout | AID 588456 | Potency, µM (titrated, usually from 114 µM), for inactives: at the top dose activity change, negative = substrate turnover | hit rate 0.01% among 390,000 | O89049; also: % is scaled to controls: 0 for no effect and ±100 for the full control effect; nearly all actives have a fitted effect of over 50% in size
#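 Rat TrxR1, dispensed at 90 nM, was prereduced with 400 uM NADPH (final) for 5 min at ~22 deg C, then incubated with compound 15 min before 400 uM selenite. A first-read NADPH fluorescence drop versus no-compound background flagged substrates.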
# IDH1 R132H inh = blocks human mutant IDH1 R132H enzyme; O75874; IDH1-R132H enzyme, NADPH consumption, diaphorase/resazurin fluorescence; Potency, µM (top dose mostly 76.6 µM), for the others: top-dose activity change, negative = inhibition, hits mostly inhibitors; hit rate 0.093% among 390,000; AID 602179; also: % is scaled to controls: 0 for no effect and ±100 for the full control effect; nearly all actives have a fitted effect of over 65% in size
#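 IDH1-R132H (0.5 ug/mL dispensed) in pH 7.5 Tris buffer was preincubated 30 min with compound, then given a substrate mix of 0.016 mM NADPH and 2 mM alpha-KG for 80 min at room temperature; remaining NADPH was read by diaphorase/resazurin fluorescence.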
# ALOX12 inh = inhibitors of human 12S-lipoxygenase ALOX12; purified 12hLO, xylenol orange hydroperoxide absorbance; P18054; hit rate 1.1% among 580,000; AID 1671190; Potency, µM (series often up to 108 µM), for inactives: top-dose activity change, negative = inhibition, hits mostly inhibitors; also: % is scaled to controls: 0 for no effect and ±100 for the full control effect
# Target sequence (P18054 whole entry, looked up): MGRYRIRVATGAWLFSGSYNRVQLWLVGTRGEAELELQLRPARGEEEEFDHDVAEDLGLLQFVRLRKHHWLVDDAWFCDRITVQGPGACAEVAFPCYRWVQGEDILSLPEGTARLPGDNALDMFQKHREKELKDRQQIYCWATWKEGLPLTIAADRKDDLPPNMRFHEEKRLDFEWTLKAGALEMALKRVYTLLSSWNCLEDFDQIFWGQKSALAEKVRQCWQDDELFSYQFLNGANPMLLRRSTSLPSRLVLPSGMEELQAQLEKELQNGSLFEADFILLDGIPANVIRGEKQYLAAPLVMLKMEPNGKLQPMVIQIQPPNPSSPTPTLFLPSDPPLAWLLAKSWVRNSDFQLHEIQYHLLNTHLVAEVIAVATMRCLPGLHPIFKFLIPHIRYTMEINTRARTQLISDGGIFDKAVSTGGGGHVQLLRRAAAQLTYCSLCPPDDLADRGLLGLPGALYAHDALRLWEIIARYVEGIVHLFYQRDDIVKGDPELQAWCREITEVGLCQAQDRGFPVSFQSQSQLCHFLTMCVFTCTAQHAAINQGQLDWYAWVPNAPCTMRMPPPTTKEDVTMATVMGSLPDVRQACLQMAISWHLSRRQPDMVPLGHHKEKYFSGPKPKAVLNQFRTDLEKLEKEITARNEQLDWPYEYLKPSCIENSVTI
#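 Hydroperoxide product was detected by ferrous iron/xylenol orange as the 573 to 405 nm absorbance ratio. Arachidonic acid at 40 uM (final) was turned over for 30 min at room temperature by 150 nM human 12hLO, pH 7.0 Hepes buffer, after 15 min compound preincubation.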
# rTrxR1 inhibitor = inhibitors of rat thioredoxin reductase 1; recombinant rTrxR1, NADPH fluorescence consumption, selenite substrate; Potency, µM (doses to about 114 µM), inactives show at the top dose activity change, negative = inhibition, most hits filed as inhibitors; hit rate 1% among 390,000; O89049; AID 588453; also: % is scaled to controls: 0 for no effect and ±100 for the full control effect; nearly all actives have a fitted effect of over 65% in size
#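 Rat TrxR1 (90 nM in the dispensed reagent) was pre-reduced with 400 uM NADPH for 5 min at room temperature, then incubated with compound for 15 min. After 400 uM selenite was added, NADPH fluorescence (Ex 340/Em 450 nm) was followed for 8 min.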
# GRP78 ERSR act = ER stress response induction in glioma; U87-MG GRP78 promoter luciferase reporter, 16 h; Potency, µM, inactives show at the highest dose activation, hits mostly activators; hit rate 0.02% among 420,000; AID 602332; also: series mostly up to about 76 µM; % of control where 0% means no effect; nearly all actives have a fitted effect of over 35% in size
#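 Stably transfected U87-MG human glioma cells carrying a GRP78-based luminescent sensor were seeded at 1000 cells/well, pin-dosed with compounds and incubated 16 h. Luciferase reagent was then added, and end-point luminescence was read after 10 min at room temperature.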
# The depositor's hits bear a star; i = inactive; u = inconclusive; x = no result shown; ! = not active in a repeat; [ ] = another dose, or the depositor's remark. The list is not random: actives were taken first. Their share in the collection is about 1.7%. Calls follow the shape of the dose curve; as a rule, active = well fitted curve in the direction sought with a large enough effect; inconclusive = small, poorly fitted or top-dose-only effect, or another doubt; inactive = no such curve, though single readings can be large; an effect the other way counts as inactive or inconclusive. Potency is read from the fitted curve at half-maximal effect.
SMILES,Apoferritin bind,TrxR1 substrate,IDH1 R132H inh,ALOX12 inh,rTrxR1 inhibitor,GRP78 ERSR act
N#C/C(=C\c1cccc(Oc2ccccc2)c1)C(=O)Nc1cc(C(F)(F)F)ccc1Cl,x,x,x,-11.5%,x,x
COc1ccc(OC)c(-n2c(-c3cc(-c4ccc(F)cc4)n[nH]3)n[nH]c2=S)c1,-8.9%,-2.6%,-0.9%,u,-14.4%,0.4%
O=c1[nH][nH]c2c(N=Cc3ccccc3O)ccc(F)c12,5.9%,5.9%,13.4%,x,3.16µM*,-7.9%
Fc1ccc(N=c2ssnc2Cl)c(F)c1,-15.5%,-3.7%[57.1 µM],2.9%,7.08µM*,-9.1%[57.1 µM],-0.2%
COCCc1ccc(OCc2ccccc2-c2ccc(=O)n(C)n2)cc1,x,x,x,82.6%,x,x
CC(C)CCNC(=O)CCS(=O)(=O)c1cccc2nonc12,-8.4%,-2.7%,2.2%,0.0%,56.2µM*,-3.2%
O=C(c1[nH]ncc1Cl)N1CCCC(CCc2c(F)cccc2F)C1 (centres undefined),x,x,x,62.7%,x,x
O=C(NC1CCCCC1)N1CCC(c2nnc3n2CCNC3)CC1,x,x,x,12.6µM*,x,x
COC(=O)c1ccc(NC(=O)Cn2cccc2-c2nc(-c3ccc(C)cc3)no2)cc1,x,x,x,2.3%,x,x
CCOC(=O)N1CCN(CC(=O)Nc2nc3ccccc3s2)CC1,-10.2%,-6.7%[57.1 µM],11.0%,5.0%,9.6%[57.1 µM],-6.8%
Cc1ccc(-c2cc(-c3ccccc3)c(C#N)c(N)n2)o1,86.1%,138.6%[57.1 µM],-1.0%,0.794µM*,-32.6%[57.1 µM],-3.8%
NS(=O)(=O)c1ccc(CCNC(=O)CNCCc2ccccc2)cc1,-1.3%,2.2%,-3.9%,0.631µM*,-15.0%,-3.6%
COc1ccc(-c2cc(-c3n[nH]c(=S)n3-c3cc(OC)ccc3OC)[nH]n2)cc1,-15.1%,1.5%,3.2%,44.7µM*,u,-2.1%
CCOc1ccc(-c2nc(=S)[nH][nH]2)cc1,-5.6%,8.7%[57.1 µM],-3.7%,25.1µM*,-30.3%[57.1 µM],5.8%
CCCc1cc(=O)oc2c(CN3CCN(C)CC3)c(O)ccc12,365.8%,869.2%,-7.9%,6.1%,79.4µM*,2.5%
C#CCOCCOCCOCCNc1nc(N2CCN(C(=O)[C@H](CCC(=O)O)n3cc(C(N)CC(C)C)nn3)CC2)nc(N2CCN(C(=O)[C@H](Cc3cc4ccccc4[nH]3)n3cc(C(N)CC(C)C)nn3)CC2)n1 (some centres undefined),-1.9%,4.8%,-11.7%,x,28.2µM*,-3.0%
O=C(CSc1nccn1-c1ccccc1)c1cc(F)ccc1F,x,x,x,-7.4%,x,x
CCCCn1c(N)c(C(=S)NC(=O)CC(C)C)c(=O)n(C)c1=O,-2.9%,5.2%,11.8%,x,56.2µM*,-2.3%
CCN(CC)c1ccc(/C=C2/C(=O)N(c3ccc([N+](=O)[O-])cc3)N=C2N2CCOCC2)cc1,-12.2%,x,x,x,x,x
CC(=O)Nc1ccc(S(=O)(=O)N(C)CC(=O)OC(C)C(=O)NC2(C#N)CCCCC2)cc1 (centres undefined),x,x,0.8%,11.3%,x,-0.5%
Cc1cccc(-c2noc(-c3cc(C(C)C)[nH]n3)n2)c1,15.8µM*,-1.4%[57.1 µM],-3.2%,u,15.3%[57.1 µM],-2.9%
COc1ccccc1/C=C/CN1CCCC(CO)(Cc2cccc(Cl)c2)C1 (centres undefined),-17.7%,5.9%[57.1 µM],1.5%,39.8µM*,35.8%[57.1 µM],-5.4%
CCOc1ccccc1OCc1nn2c(C3COc4ccccc4O3)nnc2s1 (centres undefined),x,x,x,7.08µM*,x,x
Cc1cc(C)c2c(CN3CCCCC3)cc(=O)oc2c1,-4.2%,1.1%[57.1 µM],-7.1%,26.8%,5.9%[57.1 µM],8.6%
CCc1ccccc1N1CC(c2nc3ccccc3n2CCC2CCCCC2)CC1=O (centres undefined),47.9%,-7.1%,7.4%,28.2µM*,-6.0%,-9.6%
SMILES,Apoferritin bind,TrxR1 substrate,IDH1 R132H inh,ALOX12 inh,rTrxR1 inhibitor,GRP78 ERSR act
Cc1cccc(C)c1NC(=O)C(c1ccc(C#N)cc1)n1c(=O)c(-c2ccco2)nc2ccccc21 (centres undefined),x,x,x,11.2µM*,x,x
Cc1ccc(NC(=O)C2CN(S(=O)(=O)C3CC3)CC23CCCCC3)c(F)c1 (centres undefined),x,x,x,-0.2%,x,x
CC1(C)CC(=O)C(CC(=O)Nc2ccc(S(N)(=O)=O)cc2)=C(O)C1,7.7%,10.9%,-1.5%,0.0%,24.9%,-1.5%
Cc1ccccc1NC(=O)COc1ccc(C(=O)Nn2c(C)ccc2C)cc1,x,x,x,19.5%,x,x
c1cc2c(cc1C1CCCN1)OCCCO2 (centres undefined),-7.4%,3.7%,2.3%,-8.5%,44.7µM*,1.2%
CC(=O)NC1(C)CCCN(Cc2cccc(-c3ccc4c(ccn4C)c3)c2)C1 (centres undefined),x,x,x,35.5µM*,x,x
O=C(Nc1cccc(C(F)(F)F)c1)O[C@@H]1CO[C@H]2[C@@H]1OC[C@@H]2NC(=S)NC1CCCCC1,x,x,x,44.7µM*,x,x
NC(=S)c1ccc(S(N)(=O)=O)cc1,x,x,x,3.16µM*,x,x
O=C(O)c1ccccc1NC(=S)NC(=O)c1cccc2ccccc12,-8.4%,0.7%[57.1 µM],29.1%,20µM*,-10.1%[57.1 µM],-4.7%
O=C(c1ccc(N2CCN(C3CC(=O)N(Cc4cccs4)C3=O)CC2)cc1)c1cccnc1 (centres undefined),u,-4.4%,0.0%,1.4%,0.8%,-4.1%
CCc1ccc(C(=O)c2cnc3ccc(F)cc3c2S(=O)(=O)c2ccccc2)cc1,-5.5%,-2.6%,-3.7%,9.8%,u,-8.5%
COCC(=O)N1CCN(c2oc(-c3ccccc3)nc2S(=O)(=O)c2ccccc2)CC1,x,x,x,-26.3%,x,x
CC1CN(N=Cc2ccc([N+](=O)[O-])o2)C(=N)O1 (centres undefined),x,-11.9%,10.9%,-15.5%,35.5µM*,-3.1%
Cc1ccc(C(C(=O)NC2CCCC2)N(Cc2ccc(F)cc2)C(=O)c2csnn2)o1 (centres undefined),u,-7.6%[57.1 µM],-3.1%,3.2%,-8.3%[57.1 µM],-4.0%
O=C(NC1CCCCC1)N1CCNCC1,-4.3%,9.6%[2.29 µM],-4.9%,3.7%,16.2%[2.29 µM],-5.4%
CCOC(=O)c1c(SC)n(-c2ccccc2)c(=S)n(-c2ccccc2)c1=O,1.8%,2.6%,5.0%,-2.7%,10.6%,-0.4%
O=C(Nc1cccc2nsnc12)c1ccc(-c2cccc(Cl)c2)o1,-15.9%,-7.5%,9.3%,u,35.5µM*,3.5%
C#CCNC(=O)[C@@H]1Cc2cn(CC3CC3)c3cccc(c23)[C@H](CC(C)C)N1,x,x,x,32.8%[176 µM],x,x
COC(=O)c1ccc(Cl)cc1NC(=O)N(Cc1ccc(OC)cc1)C1CCN(C(C)=O)CC1,-8.3%,-0.9%,u,2.1%,0.4%,4.1%
CCCc1cc(=O)oc2c(CN3CCN(C)CC3)c(O)c(Cl)cc12,939.0%,i,6.1%,u,39.8µM*,-5.5%
CC(=O)NC1(C)CCN(Cc2ccccc2-c2ccc3ccccc3c2)C1 (centres undefined),x,x,x,31.6µM*,x,x
